PubChem BioAssay
Several values for one entry are separate records, joined by “and”; a condition that tells them apart may be missing. Equal values may be shown once. Activity calls are given as the source filed them.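 Rule for the calls, unless noted: active = inhibition at or above 50% relative to wild type and mutant plate controls; inactive = inhibition below 50%.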

Assays:
[1] = inhibitors of TNFa-induced NFkB p65 translocation, primary screen, imaging, HUVEC, MLSMR starter and 10KST1 sets (AID 438;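 active = inhibition above 20% together with a positive visual image hit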;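 note: compound added about 3h40 before a 20 min TNFalpha stimulation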;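 for inhibition: signal is the nuclear over cytoplasmic p65 intensity ratio per well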); conditions: HUVEC TNFa-induced p65 nuclear translocation; cell count: measured here: nuclei count (cytotoxicity indicator), at 2.08 µM unless noted; inhibition: at 2 µM, stronger effect = higher value unless noted
[2] = reduction of polyQ htt aggregates in cells – imaging, exon1htt(103Q)mCFP cells, high-content imaging, primary screen (AID 483;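 active = visual image review flags a hit and inhibition of aggregation exceeds 20%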;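 note: compound exposure lasted 3 days before fixation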;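 for nuclei count: percent of the per-plate median nuclei count of sample wells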); conditions: exon1htt(103Q)mCFP cell line, aggregate imaging, at 2 µM; inhibition of aggregation: stronger effect = higher value; nuclei count: measured here: cell count, toxicity
[3] = endothelial E-selectin expression blockers – imaging, HUVEC, immunofluorescence, MLSMR starter and 10KST1 sets, primary screen (AID 487;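 active = visually confirmed hit in the image check and inhibition above 20%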;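 for inhibition: signal is fraction of cell area covered by stained E-selectin grains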;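 for nuclei count: 100% = median nuclei count of all wells on the same plate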); conditions: HUVEC TNFalpha-induced E-selectin immunofluorescence imaging, at 2 µM; inhibition: stronger effect = higher value; nuclei count: measured here: cell number, toxicity
[4] = Primary imaging screen for DUSP6 inhibitors that restore phospho-Erk in transfected HeLa cells, chemical complementation (AID 609;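 active = compounds giving at least 50% inhibition in the cell-based MKP-3 phosphatase rescue imaging test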;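 for inhibition: phospho-Erk level distribution per well compared with pooled transfected vehicle control wells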); conditions: HeLa MKP-3 transfected, phospho-Erk imaging KS statistic, at 10 µM
[5] = target: Dual specificity protein phosphatase 6 (Homo sapiens) (UniProt Q16828); assay: as above; conditions: HeLa MKP-3 transfected, phospho-Erk imaging KS statistic, at 10 µM, stronger effect = higher value
[6] = target: Voltage-gated potassium channel subunit beta-2 (Rattus norvegicus) (UniProt P62483); assay: inhibitors of rat Kvbeta2 reductase activity – biochemical, NADPH fluorescence, primary screen (AID 622;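 active = fluorescence slope higher than the sample average by over 3 SD, cut at about -0.22 in these data, passing the limit was not always enough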;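 note: slope of raw intensity against log time taken from 70 to 1610 s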); conditions: recombinant KvBeta, 4-cyanobenzaldehyde reduction, at 10 µM, stronger effect = higher value
[7] = target: Voltage-gated potassium channel subunit beta-2 (Rattus norvegicus) (UniProt P62483); assay: enhancers of rat Kvbeta2 NADPH turnover – biochemical, NADPH fluorescence, primary screen (AID 623;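 active = NADPH fluorescence slope more negative than the mean of all samples by about 3 SD, 99.7% confidence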;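 note: fluorescence intensity change per second fitted from 20 to 320 s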); conditions: Recombinant KvBeta, NADPH fluorescence decrease slope, 10 min; at 10 µM; stronger effect = lower value
[8] = target: Alpha-2C adrenergic receptor (Homo sapiens) (UniProt P18825); assay: compounds altering alpha2C-coupled GIRK flux – cell-based, HEK293 alpha2C/GIRK1/2, thallium flux, primary screen (AID 624;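 active = fluorescence slope after compound addition differing from the mean of all screened samples at 99.7% confidence, in either direction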;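 note: slope of fluorescence ratio to pre-addition baseline per second over 15 to 24 s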); conditions: thallium flux BTC fluorescence, at 10 µM, actives lie on both sides
[9] = inhibitors of larval lipid processing in zebrafish, primary screen, whole organism, PED6 fluorescence, gall bladder and intestine (AID 686;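 active = a full or partial loss of lipid-probe fluorescence in the fish gall bladder, intestine or both, judged by eye; inactive = no fluorescence loss, or compound toxic to the fish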;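 note: larvae 5 to 7 days old with five fish per well; signal comes from phospholipase A2 cleavage of quenched PED6 carried via bile; overnight exposure to compound and PED6 before scoring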); conditions: Zebrafish larvae PED6 lipid processing, fluorescence scoring
[10] = loss of swimming-algae plug formation – whole organism, Chlamydomonas reinhardtii, WT vs cilia-less mutant, absorbance, 96-well, primary screen (AID 463189); conditions: Chlamydomonas reinhardtii gravitaxis, OD600 absorbance, 2 days; at 10 µM; stronger effect = higher value;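 note: 0% = wild type cc124 cells in DMSO and 100% = ciliumless bld1 mutant cells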
[11] = blockers of RIG-like receptor reporter activation – cell-based, Sendai virus stimulus, luciferase, 10K MLSCN set, TLR/RLR signaling modifier project, primary screen (AID 602276;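 active = inhibition at or above 50% at 10 µM; inactive = inhibition below 50%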;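 note: firefly luciferase from ISG56 promoter only with Renilla not read in this screen; 0% = Sendai virus plus DMSO and 100% = medium plus DMSO without virus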); conditions: HEK293 RL24 IRF3 luciferase reporter, at 10 µM, stronger effect = higher value
[12] = TLR3 IRF3 reporter activation blockers – cell-based, poly I:C stimulus, luciferase, 10K MLSCN set, primary screen (AID 602277;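 active = inhibition of the reporter signal at or above 50%; inactive = inhibition below 50%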); conditions: HEK293-TLR3 RL24 IRF3 luciferase reporter, at 10 µM, stronger effect = higher value
[13] = target: Muscarinic acetylcholine receptor M4 (Homo sapiens) (UniProt P08173); assay: M4-linked GIRK flux change, two-sided – cell-based, HEK293 M4/GIRK, thallium flux, BTC-AM, M4 allosteric agonist project, primary screen (AID 625;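 active = fluorescence slope after compound addition differing from the mean of all tested samples at 99.7% confidence, mostly higher but some lower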;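 note: thallium influx through GIRK channels coupled to M4 in HEK293 cells with BTC-AM dye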); conditions: at 10 µM, actives lie on both sides
[14] = measured here: cell density z-score
[15] = measured here: nuclear c-Myc green intensity z-score
[16] = measured here: nuclear pErk red intensity z-score, stronger effect = higher value

Alpha-2C adrenergic receptor (Homo sapiens), sequence (P18825 whole entry, looked up): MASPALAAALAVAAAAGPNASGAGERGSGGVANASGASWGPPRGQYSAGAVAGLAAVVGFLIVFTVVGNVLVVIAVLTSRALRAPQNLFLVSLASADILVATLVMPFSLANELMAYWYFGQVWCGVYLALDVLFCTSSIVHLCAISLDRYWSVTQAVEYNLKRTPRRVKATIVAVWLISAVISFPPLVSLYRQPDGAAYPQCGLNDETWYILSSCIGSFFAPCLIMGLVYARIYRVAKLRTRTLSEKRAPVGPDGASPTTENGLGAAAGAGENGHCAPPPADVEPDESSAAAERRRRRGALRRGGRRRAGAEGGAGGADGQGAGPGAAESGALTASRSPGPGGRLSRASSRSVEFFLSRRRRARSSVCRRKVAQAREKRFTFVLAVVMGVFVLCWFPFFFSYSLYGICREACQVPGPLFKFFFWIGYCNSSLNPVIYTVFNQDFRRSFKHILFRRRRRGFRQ
Dual specificity protein phosphatase 6 (Homo sapiens), sequence (Q16828 whole entry, looked up): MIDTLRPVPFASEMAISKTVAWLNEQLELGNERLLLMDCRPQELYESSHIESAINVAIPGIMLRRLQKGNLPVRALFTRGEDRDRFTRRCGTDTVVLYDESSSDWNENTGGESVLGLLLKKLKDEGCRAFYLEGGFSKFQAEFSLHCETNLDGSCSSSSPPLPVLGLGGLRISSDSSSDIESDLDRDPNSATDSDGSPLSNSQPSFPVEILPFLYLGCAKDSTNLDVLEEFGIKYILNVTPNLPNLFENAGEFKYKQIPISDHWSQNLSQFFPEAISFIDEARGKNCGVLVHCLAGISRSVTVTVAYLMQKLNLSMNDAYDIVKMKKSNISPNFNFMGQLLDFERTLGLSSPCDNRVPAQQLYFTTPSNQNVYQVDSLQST
Voltage-gated potassium channel subunit beta-2 (Rattus norvegicus), sequence (P62483 whole entry, looked up): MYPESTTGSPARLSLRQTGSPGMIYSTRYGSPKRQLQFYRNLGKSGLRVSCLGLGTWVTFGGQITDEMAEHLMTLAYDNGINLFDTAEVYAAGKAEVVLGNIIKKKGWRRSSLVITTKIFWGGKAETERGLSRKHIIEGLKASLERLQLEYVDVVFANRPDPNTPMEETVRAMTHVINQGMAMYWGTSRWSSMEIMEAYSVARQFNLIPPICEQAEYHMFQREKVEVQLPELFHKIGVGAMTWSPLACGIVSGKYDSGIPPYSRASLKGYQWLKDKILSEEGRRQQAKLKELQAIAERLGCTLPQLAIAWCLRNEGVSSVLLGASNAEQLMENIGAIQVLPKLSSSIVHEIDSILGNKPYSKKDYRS
Muscarinic acetylcholine receptor M4 (Homo sapiens), sequence (P08173 whole entry, looked up): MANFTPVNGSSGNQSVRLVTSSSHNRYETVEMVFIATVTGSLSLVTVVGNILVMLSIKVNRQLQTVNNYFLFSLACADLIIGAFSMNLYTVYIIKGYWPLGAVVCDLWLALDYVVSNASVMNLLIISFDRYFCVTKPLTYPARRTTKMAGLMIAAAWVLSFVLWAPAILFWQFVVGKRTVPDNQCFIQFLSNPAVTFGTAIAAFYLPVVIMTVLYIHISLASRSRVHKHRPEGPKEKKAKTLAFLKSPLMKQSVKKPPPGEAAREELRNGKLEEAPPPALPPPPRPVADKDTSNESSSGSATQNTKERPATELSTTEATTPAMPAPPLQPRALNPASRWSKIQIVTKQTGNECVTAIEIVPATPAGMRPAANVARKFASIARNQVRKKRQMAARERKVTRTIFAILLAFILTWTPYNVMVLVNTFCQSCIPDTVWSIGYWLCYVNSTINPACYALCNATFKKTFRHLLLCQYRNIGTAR

| SMILES | cell count [1] | inhibition [1] | inhibition of aggregation [2] | nuclei count [2] [%] | inhibition [3] | nuclei count [3] [%] | z-score [4, 14] | z-score [4, 15] | z-score [4, 16] | inhibition [5] | fluorescence slope [6] | NADPH fluorescence slope [7] | slope [8] | outcome [9] | inhibition [10] | inhibition [11] | inhibition [12] | fluorescence slope [13] |
| --- | --- | --- | --- | --- | --- | --- | --- | --- | --- | --- | --- | --- | --- | --- | --- | --- | --- | --- |
| COc1ccc2[nH]cc(CCN(C)C)c2c1 | 560 | -3.3% (inactive) | -16.8% (inactive) | 95.6 | -34% (inactive) | 102 | -0.633 | 0.535 | 0.345 | 3.59% (inactive) | -0.516 (inactive) | 1.6e-07 (inactive) | 0.00666 (inactive) | inactive | 12.8% (inactive) and -9.88% (inactive) | 7.44% (inactive) | 13.2% (inactive) | – |
| CN1CC[C@@]23CCCC[C@@H]2[C@@H]1Cc1ccc(O)cc13 | 612 | -2% (inactive) | -9.3% (inactive) | 78.9 | -41.4% (inactive) | 127 | -1.02 | 0.228 | 2.32 | -3.03% (inactive) | -0.439 (inactive) | 2.4e-05 (inactive) | 0.00406 (inactive) | inactive | -11.1% (inactive) | -1.46% (inactive) | 37.2% (inactive) | – |
| Cc1ccc(C)c(C2(O)CC(C)N(C)CC2C)c1 (stereo not given) | 530 | 1.6% (inactive) | -5.5% (inactive) | 99.7 | -53.3% (inactive) | 111 | -0.226 | 0.594 | -0.947 | 5.35% (inactive) | -0.458 (inactive) | -4.2e-05 (inactive) | – | inactive | -6.61% (inactive) | -14.7% (inactive) | 94.6% (active) | 0.00518 (inactive) |
| O=c1c2ccccc2[se]n1-c1ccccc1 | 504 | -10.8% (inactive) | 7.2% (inactive) | 84.9 | -42.3% (inactive) | 117 | 1 | 0.0235 | -0.954 | 7.39% (inactive) | -0.437 (inactive) | -0.000217 (active) | 0.00458 (inactive) | inactive | 6.32% (inactive) and 27.8% (inactive) | 0.283% (inactive) | 12.7% (inactive) | – |
| CNCC(O)c1ccc(O)cc1 (stereo not given) | 624 | 3.3% (inactive) | 4.2% (inactive) | 102 | -43.9% (inactive) | 118 | -0.968 | -0.213 | 1.33 | -0.828% (inactive) | -0.493 (inactive) | 1.3e-05 (inactive) | 0.00558 (inactive) | inactive | -0.226% (inactive) and -8.32% (inactive) | 14.9% (inactive) | 28.2% (inactive) | – |
